# Reference: PMC7862700, “An all-to-all approach to the identification of sequence-specific readers for epigenetic DNA modifications on cytosine”
# Legend:
# Assay in all cases: DAPPL (digital affinity profiling via proximity ligation, sequencing); 10 mM Tris-HCl pH 7.5, 50 mM NaCl, 1 mM DTT, 4% glycerol, room temperature, 30 min; GST-TFs on glutathione beads, 16-mer random dsDNA library, 0.1% formaldehyde crosslink after washing; high values mean tight binding
# FLI1 = biological target: T1, FLI1 (Homo sapiens, UniProt Q01543 1-452); settings: protein: recombinant; tags: N-terminal GST; dsDNA, one strand shown
# T1 sequence: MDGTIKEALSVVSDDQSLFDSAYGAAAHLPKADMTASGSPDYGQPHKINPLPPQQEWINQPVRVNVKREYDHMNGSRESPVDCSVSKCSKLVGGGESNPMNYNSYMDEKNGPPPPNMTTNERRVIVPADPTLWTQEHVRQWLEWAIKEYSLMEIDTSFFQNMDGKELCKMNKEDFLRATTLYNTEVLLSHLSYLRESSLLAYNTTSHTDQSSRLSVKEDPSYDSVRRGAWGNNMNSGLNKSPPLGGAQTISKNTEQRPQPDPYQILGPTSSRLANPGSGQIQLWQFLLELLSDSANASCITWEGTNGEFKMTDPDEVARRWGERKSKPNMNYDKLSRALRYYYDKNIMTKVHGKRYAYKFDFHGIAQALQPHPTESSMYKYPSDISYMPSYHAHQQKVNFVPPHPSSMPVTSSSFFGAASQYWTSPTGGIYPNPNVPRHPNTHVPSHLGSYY
# Outline: (§1)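 Binding signal is defined as a hexamer's read frequency for one factor over its frequency for the tag-only sample. To obtain reads, GST-fused human transcription factors were expressed in yeast, captured on glutathione beads, barcoded with DNA and pooled with that sample. Pools met 200 nmole of a 16-mer random double-stranded DNA library in Tris/NaCl/DTT/glycerol buffer for 30 min at room temperature before washing, 0.1% formaldehyde crosslinking, proximity ligation (BsaI/T4 ligase, 1 h, 37 °C), PCR and Illumina NextSeq500 sequencing.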
# ELK1 = biological target: T2, ELK1 (Homo sapiens, UniProt P19419 1-428); settings: protein: recombinant; tags: N-terminal GST; dsDNA, one strand shown
# T2 sequence: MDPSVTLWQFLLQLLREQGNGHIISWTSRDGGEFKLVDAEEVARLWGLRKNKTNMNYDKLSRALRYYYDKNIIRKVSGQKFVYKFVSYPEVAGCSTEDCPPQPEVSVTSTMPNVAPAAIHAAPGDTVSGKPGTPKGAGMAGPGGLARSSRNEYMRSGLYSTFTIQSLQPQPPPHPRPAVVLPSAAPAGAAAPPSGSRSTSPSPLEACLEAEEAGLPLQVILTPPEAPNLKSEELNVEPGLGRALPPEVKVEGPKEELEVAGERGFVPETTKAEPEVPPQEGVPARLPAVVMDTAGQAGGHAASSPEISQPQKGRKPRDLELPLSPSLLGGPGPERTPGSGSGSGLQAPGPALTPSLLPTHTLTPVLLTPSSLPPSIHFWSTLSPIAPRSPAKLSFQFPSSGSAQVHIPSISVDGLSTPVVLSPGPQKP
# Outline: as §1
# GABPA = biological target: T3, GABPA (Homo sapiens, UniProt Q06546 1-454); settings: protein: recombinant; tags: N-terminal GST; dsDNA, one strand shown
# T3 sequence: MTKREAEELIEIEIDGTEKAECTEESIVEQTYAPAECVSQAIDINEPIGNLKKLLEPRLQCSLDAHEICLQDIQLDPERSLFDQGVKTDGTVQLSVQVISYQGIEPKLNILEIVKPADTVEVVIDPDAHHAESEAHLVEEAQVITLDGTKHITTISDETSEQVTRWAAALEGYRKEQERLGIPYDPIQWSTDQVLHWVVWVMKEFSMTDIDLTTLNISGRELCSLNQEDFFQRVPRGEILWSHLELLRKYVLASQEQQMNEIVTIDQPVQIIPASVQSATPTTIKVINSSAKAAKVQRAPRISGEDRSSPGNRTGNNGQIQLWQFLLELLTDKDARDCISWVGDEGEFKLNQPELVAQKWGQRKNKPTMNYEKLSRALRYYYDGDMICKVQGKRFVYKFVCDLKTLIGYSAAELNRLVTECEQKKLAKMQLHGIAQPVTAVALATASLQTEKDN
# Outline: as §1
# ERG = biological target: T4, ERG (Homo sapiens, UniProt P11308 1-479); settings: protein: recombinant; tags: N-terminal GST; dsDNA, one strand shown
# T4 sequence: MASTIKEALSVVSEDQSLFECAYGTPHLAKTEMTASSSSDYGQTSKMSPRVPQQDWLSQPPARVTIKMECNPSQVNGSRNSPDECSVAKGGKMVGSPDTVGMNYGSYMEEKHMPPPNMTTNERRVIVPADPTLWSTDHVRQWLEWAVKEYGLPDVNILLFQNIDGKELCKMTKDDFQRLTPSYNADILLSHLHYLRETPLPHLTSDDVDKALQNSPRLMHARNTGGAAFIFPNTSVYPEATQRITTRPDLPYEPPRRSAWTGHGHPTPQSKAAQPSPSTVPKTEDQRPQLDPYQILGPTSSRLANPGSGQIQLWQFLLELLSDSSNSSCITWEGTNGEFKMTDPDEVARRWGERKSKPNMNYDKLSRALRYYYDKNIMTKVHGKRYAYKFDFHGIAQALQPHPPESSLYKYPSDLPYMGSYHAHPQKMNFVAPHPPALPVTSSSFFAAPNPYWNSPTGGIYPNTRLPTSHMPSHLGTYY
# Outline: as §1
# ELF1 = ELF1 (Homo sapiens, UniProt P32519 1-619); settings: protein: recombinant; tags: N-terminal GST; dsDNA, one strand shown
# ELF1, sequence (P32519 whole entry): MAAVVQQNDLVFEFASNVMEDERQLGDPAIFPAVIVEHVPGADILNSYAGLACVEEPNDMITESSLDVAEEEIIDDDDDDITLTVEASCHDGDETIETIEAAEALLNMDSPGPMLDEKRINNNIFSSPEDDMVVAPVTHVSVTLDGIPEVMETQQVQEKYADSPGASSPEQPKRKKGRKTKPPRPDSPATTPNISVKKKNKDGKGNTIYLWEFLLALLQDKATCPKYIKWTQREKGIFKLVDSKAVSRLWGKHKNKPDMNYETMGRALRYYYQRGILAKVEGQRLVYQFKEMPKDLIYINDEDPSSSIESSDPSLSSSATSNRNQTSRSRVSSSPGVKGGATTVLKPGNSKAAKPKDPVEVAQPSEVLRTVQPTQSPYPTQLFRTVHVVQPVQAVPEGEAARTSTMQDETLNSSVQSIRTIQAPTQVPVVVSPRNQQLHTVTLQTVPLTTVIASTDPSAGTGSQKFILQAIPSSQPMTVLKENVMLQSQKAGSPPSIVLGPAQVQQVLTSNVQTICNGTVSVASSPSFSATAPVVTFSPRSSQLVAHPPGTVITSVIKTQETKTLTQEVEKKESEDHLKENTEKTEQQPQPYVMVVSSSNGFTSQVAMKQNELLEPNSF
# Outline: as §1
# EHF = biological target: T5, EHF (Homo sapiens, UniProt Q9NZC4 1-300); settings: protein: recombinant; tags: N-terminal GST; dsDNA, one strand shown
# T5 sequence: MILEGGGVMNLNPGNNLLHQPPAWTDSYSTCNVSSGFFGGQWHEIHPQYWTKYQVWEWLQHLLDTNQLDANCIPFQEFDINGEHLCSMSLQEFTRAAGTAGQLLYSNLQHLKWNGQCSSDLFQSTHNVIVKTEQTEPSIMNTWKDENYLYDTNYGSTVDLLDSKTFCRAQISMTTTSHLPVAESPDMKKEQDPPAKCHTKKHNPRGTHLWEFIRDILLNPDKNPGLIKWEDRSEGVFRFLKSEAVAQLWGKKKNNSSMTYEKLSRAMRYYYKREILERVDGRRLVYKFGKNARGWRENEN
# Outline: as §1
# SPI1 = SPI1 (Homo sapiens, UniProt P17947 1-270); settings: protein: recombinant; tags: N-terminal GST; dsDNA, one strand shown
# Outline: as §1
# SPIB = SPIB (Homo sapiens, UniProt Q01892 1-262); settings: protein: recombinant; tags: N-terminal GST; dsDNA, one strand shown
# SPIB, sequence (Q01892 whole entry): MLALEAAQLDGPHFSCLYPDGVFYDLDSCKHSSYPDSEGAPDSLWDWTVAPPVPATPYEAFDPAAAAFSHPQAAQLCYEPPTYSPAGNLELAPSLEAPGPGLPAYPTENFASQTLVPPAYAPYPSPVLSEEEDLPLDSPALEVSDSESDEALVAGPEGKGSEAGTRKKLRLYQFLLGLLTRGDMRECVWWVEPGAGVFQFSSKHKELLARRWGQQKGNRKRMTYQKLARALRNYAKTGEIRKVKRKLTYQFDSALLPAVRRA
# Outline: as §1
# ELK3 = biological target: T6, ELK3 (Homo sapiens, UniProt P41970 1-407); settings: protein: recombinant; tags: N-terminal GST; dsDNA, one strand shown
# T6 sequence: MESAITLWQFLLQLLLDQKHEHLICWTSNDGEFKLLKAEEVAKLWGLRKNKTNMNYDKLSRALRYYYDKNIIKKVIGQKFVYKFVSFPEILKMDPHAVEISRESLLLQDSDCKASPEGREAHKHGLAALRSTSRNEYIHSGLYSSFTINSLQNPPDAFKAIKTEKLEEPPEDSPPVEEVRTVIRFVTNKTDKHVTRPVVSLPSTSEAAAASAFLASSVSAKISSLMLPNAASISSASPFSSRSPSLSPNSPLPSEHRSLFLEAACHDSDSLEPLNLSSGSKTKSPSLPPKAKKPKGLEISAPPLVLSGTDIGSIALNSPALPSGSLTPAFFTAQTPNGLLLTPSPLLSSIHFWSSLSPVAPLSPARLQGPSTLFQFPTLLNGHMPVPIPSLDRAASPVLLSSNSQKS
# Outline: as §1
# FEV = biological target: T7, FEV (Homo sapiens, UniProt Q99581 1-238); settings: protein: recombinant; tags: N-terminal GST; dsDNA, one strand shown
# T7 sequence: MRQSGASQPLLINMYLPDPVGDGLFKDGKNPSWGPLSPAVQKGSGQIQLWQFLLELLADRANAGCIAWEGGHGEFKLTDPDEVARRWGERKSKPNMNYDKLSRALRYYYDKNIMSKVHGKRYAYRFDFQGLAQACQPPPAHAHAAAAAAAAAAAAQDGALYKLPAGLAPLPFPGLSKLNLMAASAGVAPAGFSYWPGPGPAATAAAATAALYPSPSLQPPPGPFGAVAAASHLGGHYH
# Outline: as §1
# ETV5 = ETV5 (Homo sapiens, UniProt P41161 1-510); settings: protein: recombinant; tags: N-terminal GST; dsDNA, one strand shown
# ETV5, sequence (P41161 whole entry): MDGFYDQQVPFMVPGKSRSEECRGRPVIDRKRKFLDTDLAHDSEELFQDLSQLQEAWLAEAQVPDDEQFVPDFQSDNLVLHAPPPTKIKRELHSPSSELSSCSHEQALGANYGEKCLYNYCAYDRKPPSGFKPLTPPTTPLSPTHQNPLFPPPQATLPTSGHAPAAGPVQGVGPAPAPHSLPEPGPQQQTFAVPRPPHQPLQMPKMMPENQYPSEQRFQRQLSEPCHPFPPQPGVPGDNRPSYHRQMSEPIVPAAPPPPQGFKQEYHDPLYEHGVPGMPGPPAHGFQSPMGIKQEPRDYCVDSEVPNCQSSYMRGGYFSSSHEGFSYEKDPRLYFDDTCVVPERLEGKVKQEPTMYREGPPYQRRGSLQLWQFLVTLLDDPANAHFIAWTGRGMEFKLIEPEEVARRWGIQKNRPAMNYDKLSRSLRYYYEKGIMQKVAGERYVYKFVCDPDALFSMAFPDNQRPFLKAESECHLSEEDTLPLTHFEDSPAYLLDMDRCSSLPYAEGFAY
# Outline: as §1
# HSF1 = HSF1 (Homo sapiens, UniProt Q00613 1-529); settings: protein: recombinant; tags: N-terminal GST; chain copies: 3; dsDNA, one strand shown
# HSF1, sequence (Q00613 whole entry): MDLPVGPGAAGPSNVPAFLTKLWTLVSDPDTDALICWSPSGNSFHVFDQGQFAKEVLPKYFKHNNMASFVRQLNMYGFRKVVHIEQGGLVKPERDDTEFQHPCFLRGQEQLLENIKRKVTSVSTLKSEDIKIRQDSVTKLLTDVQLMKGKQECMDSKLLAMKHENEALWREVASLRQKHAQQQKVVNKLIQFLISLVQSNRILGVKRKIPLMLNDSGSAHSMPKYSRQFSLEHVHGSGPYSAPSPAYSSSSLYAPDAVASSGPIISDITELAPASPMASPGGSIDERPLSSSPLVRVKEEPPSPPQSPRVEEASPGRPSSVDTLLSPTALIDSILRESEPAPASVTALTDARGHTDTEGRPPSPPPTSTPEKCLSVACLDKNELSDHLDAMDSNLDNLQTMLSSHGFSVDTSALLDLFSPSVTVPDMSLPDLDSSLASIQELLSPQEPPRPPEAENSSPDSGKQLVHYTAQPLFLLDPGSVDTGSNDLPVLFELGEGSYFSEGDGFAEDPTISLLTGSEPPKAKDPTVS
# Outline: as §1
# SPIC = biological target: T8, SPIC (Homo sapiens, UniProt Q8N5J4 1-248); settings: protein: recombinant; tags: N-terminal GST; dsDNA, one strand shown
# T8 sequence: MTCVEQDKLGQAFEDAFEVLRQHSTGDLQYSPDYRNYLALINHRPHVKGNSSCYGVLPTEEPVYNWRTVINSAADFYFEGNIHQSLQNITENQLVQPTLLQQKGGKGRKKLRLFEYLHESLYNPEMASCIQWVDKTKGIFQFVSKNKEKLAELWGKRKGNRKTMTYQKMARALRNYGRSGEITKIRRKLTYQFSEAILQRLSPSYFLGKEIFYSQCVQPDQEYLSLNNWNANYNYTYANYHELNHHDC
# Outline: as §1
# ELF4 = ELF4 (Homo sapiens, UniProt Q99607 1-663); settings: protein: recombinant; tags: N-terminal GST; dsDNA, one strand shown
# ELF4, sequence (Q99607 whole entry): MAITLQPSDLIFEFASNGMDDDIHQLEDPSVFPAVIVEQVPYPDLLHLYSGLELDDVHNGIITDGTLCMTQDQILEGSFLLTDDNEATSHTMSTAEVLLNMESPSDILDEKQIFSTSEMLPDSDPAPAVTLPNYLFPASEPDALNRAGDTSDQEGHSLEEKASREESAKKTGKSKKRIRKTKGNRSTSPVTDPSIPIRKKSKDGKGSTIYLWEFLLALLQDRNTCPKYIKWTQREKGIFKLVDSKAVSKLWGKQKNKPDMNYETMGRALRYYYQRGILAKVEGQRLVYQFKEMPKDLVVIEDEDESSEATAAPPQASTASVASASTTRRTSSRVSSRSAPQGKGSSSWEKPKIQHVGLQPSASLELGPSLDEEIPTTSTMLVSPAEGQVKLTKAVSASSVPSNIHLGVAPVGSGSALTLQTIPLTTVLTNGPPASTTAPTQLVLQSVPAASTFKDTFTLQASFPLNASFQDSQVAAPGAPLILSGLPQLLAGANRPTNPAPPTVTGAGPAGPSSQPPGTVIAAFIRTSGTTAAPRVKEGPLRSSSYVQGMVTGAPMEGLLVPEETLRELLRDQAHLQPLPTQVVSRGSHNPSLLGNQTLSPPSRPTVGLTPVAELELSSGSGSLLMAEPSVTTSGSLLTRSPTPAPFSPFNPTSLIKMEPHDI
# Outline: as §1
# ELK4 = biological target: T9, ELK4 (Homo sapiens, UniProt P28324-2 1-405); settings: protein: recombinant; tags: N-terminal GST; dsDNA, one strand shown
# T9 sequence: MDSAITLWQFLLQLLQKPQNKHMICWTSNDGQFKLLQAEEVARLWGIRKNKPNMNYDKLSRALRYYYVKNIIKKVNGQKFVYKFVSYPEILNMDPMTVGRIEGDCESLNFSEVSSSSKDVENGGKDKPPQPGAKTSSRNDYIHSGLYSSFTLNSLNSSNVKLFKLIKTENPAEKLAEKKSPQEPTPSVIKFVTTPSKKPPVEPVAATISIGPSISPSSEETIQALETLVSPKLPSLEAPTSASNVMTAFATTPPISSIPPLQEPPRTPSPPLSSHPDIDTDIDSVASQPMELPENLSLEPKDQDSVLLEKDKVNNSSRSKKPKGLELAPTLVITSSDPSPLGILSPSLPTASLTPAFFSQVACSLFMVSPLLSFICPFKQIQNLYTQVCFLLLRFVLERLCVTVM
# Outline: as §1
# ELF3 = biological target: T10, ELF3 (Homo sapiens, UniProt P78545 1-371); settings: protein: recombinant; tags: N-terminal GST; dsDNA, one strand shown
# T10 sequence: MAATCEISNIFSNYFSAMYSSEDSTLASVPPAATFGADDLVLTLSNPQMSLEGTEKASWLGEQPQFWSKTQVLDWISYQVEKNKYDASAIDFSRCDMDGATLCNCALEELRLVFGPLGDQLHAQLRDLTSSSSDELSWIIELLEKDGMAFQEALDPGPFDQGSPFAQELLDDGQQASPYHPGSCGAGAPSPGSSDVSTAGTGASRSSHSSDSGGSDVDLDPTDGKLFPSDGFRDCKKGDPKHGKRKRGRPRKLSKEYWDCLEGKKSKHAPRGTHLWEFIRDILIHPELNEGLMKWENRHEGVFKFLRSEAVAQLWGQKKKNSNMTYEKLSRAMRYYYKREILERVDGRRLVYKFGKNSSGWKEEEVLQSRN
# Outline: as §1
# CRX = CRX (Homo sapiens, UniProt O43186 1-299); settings: protein: recombinant; tags: N-terminal GST; dsDNA, one strand shown
# CRX, sequence (O43186 whole entry): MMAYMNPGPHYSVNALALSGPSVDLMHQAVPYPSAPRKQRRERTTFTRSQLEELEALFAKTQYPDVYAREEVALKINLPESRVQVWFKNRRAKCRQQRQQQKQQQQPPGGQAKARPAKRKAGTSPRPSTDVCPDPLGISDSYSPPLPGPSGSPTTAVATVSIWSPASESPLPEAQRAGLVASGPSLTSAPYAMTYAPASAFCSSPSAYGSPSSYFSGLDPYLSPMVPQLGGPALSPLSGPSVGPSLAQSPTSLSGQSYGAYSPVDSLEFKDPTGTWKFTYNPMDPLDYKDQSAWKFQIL
# Outline: as §1
# ETV1 = ETV1 (Homo sapiens, UniProt P50549 1-477); settings: protein: recombinant; tags: N-terminal GST; dsDNA, one strand shown
# ETV1, sequence (P50549 whole entry): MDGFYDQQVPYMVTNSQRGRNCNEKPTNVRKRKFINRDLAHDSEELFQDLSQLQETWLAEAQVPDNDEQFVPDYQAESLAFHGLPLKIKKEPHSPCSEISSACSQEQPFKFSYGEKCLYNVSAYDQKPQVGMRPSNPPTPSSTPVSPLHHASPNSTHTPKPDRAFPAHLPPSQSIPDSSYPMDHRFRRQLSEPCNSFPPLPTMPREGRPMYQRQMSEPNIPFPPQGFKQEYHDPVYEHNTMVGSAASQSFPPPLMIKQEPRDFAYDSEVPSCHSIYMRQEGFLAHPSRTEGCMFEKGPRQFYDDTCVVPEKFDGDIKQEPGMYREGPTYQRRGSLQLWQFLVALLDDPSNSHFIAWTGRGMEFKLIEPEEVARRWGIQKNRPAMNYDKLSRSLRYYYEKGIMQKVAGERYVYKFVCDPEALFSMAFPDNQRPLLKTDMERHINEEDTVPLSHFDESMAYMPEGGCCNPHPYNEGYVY
# Outline: as §1
sequence,measurement,setting,value
GGGCTT,binding signal,FLI1,"1.31 fold enrichment (6-mer frequency, TF over GST control)"
same,binding signal,ELK1,"1.18 fold enrichment (6-mer frequency, TF over GST control)"
same,binding signal,GABPA,"1.15 fold enrichment (6-mer frequency, TF over GST control)"
same,binding signal,ERG,"1.21 fold enrichment (6-mer frequency, TF over GST control)"
same,binding signal,ELF1,"1.19 fold enrichment (6-mer frequency, TF over GST control)"
same,binding signal,EHF,"1.24 fold enrichment (6-mer frequency, TF over GST control)"
same,binding signal,SPI1,"1.1 fold enrichment (6-mer frequency, TF over GST control)"
same,binding signal,SPIB,"1.2 fold enrichment (6-mer frequency, TF over GST control)"
same,binding signal,ELK3,"1.41 fold enrichment (6-mer frequency, TF over GST control)"
same,binding signal,FEV,"1.24 fold enrichment (6-mer frequency, TF over GST control)"
same,binding signal,ETV5,"1.18 fold enrichment (6-mer frequency, TF over GST control)"
same,binding signal,HSF1,"1.46 fold enrichment (6-mer frequency, TF over GST control)"
same,binding signal,SPIC,"1.11 fold enrichment (6-mer frequency, TF over GST control)"
same,binding signal,ELF4,"1.08 fold enrichment (6-mer frequency, TF over GST control)"
same,binding signal,ELK4,"1.22 fold enrichment (6-mer frequency, TF over GST control)"
same,binding signal,ELF3,"1.17 fold enrichment (6-mer frequency, TF over GST control)"
same,binding signal,CRX,"1.77 fold enrichment (6-mer frequency, TF over GST control)"
same,binding signal,ETV1,"1.29 fold enrichment (6-mer frequency, TF over GST control)"
